Several values for one entry are separate records, joined by “and”; a condition that tells them apart may be missing. Equal entries are not always repeated. Inconclusive results are not listed. Where a structure was tested more than once in an assay, its records may differ in their call. Activity calls are given as the source filed them. How the source made its calls, unless noted: active means hit-call score of the fitted dose curve at least 0.9, where 1 is the maximum; inconclusive means response in the unintended direction; inactive means score below 0.9.
What was measured:
[1] = read-out: alkyl and aryl transferase (GSTA2), GSTA2 (gene 2939); assay: CLD_GSTA2_6hr: CellzDirect (CLD) Gene Expression Assay for alkyl and aryl transferase (GSTA2) at 6 hours (AID 2283666)
Summary of the method: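 Primary human hepatocytes from two donor preparations were dosed daily with fresh compound at multiple concentrations, 0.2% DMSO vehicle. GSTA2 mRNA was measured at 6 hours by qNPA chemiluminescence; induction fitted relative to DMSO, with cytotoxicity flagged morphologically.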

[2] = Tanguay_ZF_120hpf_TR_legacy: (Legacy) Oregon State University Tanguay Lab 120 Hour Post-fertilization zebrafish Assay for Touch Response (AID 2283667)
Summary of the method: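 Tropical 5D wild-type zebrafish embryos statically exposed to 120 hpf at 28°C, sealed and dark-covered, 0.64% DMSO final; touch response scored as present/absent by brightfield microscopy at 120 hpf. Trimethyltin chloride 5 uM positive control; dead embryos not scored.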

[3] = read-out: organic anion transporter (SLCO1B1), SLCO1B1 (gene 10599); assay: CLD_SLCO1B1_6hr: CellzDirect (CLD) Gene Expression Assay for organic anion transporter (SLCO1B1) at 6 hours (AID 2283668);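 further: active means mRNA induction above DMSO baseline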
Summary of the method: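 Primary human hepatocytes dosed daily with test chemicals (multiple concentrations) in 0.2% DMSO vehicle; harvested at 6 h. SLCO1B1 mRNA quantified by qNPA chemiluminescence, fitted as gain-of-signal versus DMSO; cytotoxicity from phase-contrast morphology flagged alongside.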

[4] = read-out: sulfotransferase (SULT2A), SULT2A1 (gene 6822); assay: CLD_SULT2A_6hr: CellzDirect (CLD) Gene Expression Assay for sulfotransferase (SULT2A) at 6 hours (AID 2283669);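 further: hits raise transcript level above the DMSO vehicle baseline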
Summary of the method: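 Primary human hepatocytes from two donor preparations were dosed daily with chemicals or 0.2% DMSO and harvested at 6 h. Transcript induction read by qNPA chemiluminescence, fitted for gain of signal relative to DMSO; morphology-based cytotoxicity annotated.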

[5] = read-out: Cytochrome P450 (CYP24A1_1), CYP24A1 (gene 1591); assay: LTEA_HepaRG_CYP24A1_1: Life Technologies and Expression Analysis (LTEA) Assay for Cytochrome P450 (CYP24A1_1) using HepaRG (AID 2283671; active means hit-call score of the fitted dose curve at least 0.9, where 1 is the maximum; inactive means score below 0.9); conditions: mRNA level, 48 h; actives raise or lower the signal
Summary of the method: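 Differentiated human HepaRG cells in serum-free induction medium, exposed 48 h in duplicate to eight half-log concentrations from 100 uM top, 0.5% DMSO. Transcript measured by TaqMan qRT-PCR, normalised to ACTB, GAPDH, POLR2A; bidirectional fitting versus DMSO.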

[6] = read-out: glucuronosyltransferase (UGT1A1), UGT1A1 (gene 54658); assay: CLD_UGT1A1_6hr: CellzDirect (CLD) Gene Expression Assay for glucuronosyltransferase (UGT1A1) at 6 hours (AID 2283672)
Summary of the method: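 Primary human hepatocytes from two donor preparations, dosed with fresh solutions in 0.2% DMSO, harvested at 6 h. UGT1A1 mRNA measured by qNPA chemiluminescence; induction fitted upward versus DMSO.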

[7] = CLD_ACTIN_6hr: CellzDirect (CLD) Gene Expression Assay for Baseline Control (Actin) at 6 hours (AID 2283676);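 further: active means increased actin mRNA relative to DMSO vehicle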
Summary of the method: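 Primary human hepatocytes dosed with fresh chemical solutions (vehicle 0.2% DMSO), harvested at 6 h. Actin mRNA quantified by quantitative nuclease protection assay with chemiluminescent read-out, as background control relative to DMSO.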

[8] = read-out: Cytochrome P450 2B6 (Homo sapiens) (UniProt P20813); assay: CLD_CYP2B6_6hr: CellzDirect (CLD) Gene Expression Assay for xenobiotic metabolism (CYP2B6) at 6 hours (AID 2283677);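 further: actives raise CYP2B6 transcript above DMSO baseline so AC50 marks an inducer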
Summary of the method: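 Primary human hepatocytes dosed with chemicals at multiple concentrations, vehicle 0.2% DMSO; CYP2B6 mRNA induction measured 6 h after dosing by quantitative nuclease protection assay with chemiluminescence, gain of signal fitted relative to DMSO.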

[9] = CCTE_Padilla_ZF_144hpf_TERATOSCORE: (Legacy) CCTE's 144 Hour Post-fertilization zebrafish Assay Teratoscore, Padilla Lab (AID 2283679; active means hit-call score of the fitted dose curve at least 0.9, where 1 is the maximum; inactive means score below 0.9;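 on AC50: zebrafish embryos with chorions exposed by immersion from 6-8 hpf to 5 dpf with daily renewal; teratogenicity score from eye scoring of death hatching and malformations at 144 hpf; higher score means more developmental defects relative to DMSO baseline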)
Summary of the method: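 Larvae scored by eye at 144 hpf for death, hatching and malformations after a day in clean Hanks'. Before that, daily-renewed exposure at 80 uM (0.4% DMSO, 26C) from roughly 6-8 hpf through 5 dpf, 4 embryos per chemical.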

[10] = read-out: Glyceraldehyde-3-phosphate dehydrogenase (Homo sapiens) (UniProt P04406); assay: CLD_GAPDH_6hr: CellzDirect (CLD) Gene Expression Assay for Baseline Control (Glyceraldehyde 3-phosphate dehydrogenase) at 6 hours (AID 2283681);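 further: active means increased signal relative to DMSO vehicle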
Summary of the method: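 Primary human hepatocytes from two donor preparations, dosed at multiple concentrations with 0.2% DMSO vehicle; GAPDH mRNA measured 6 h after dosing by chemiluminescent quantitative nuclease protection assay (qNPA) on denatured lysates. Serves as background control; cytotoxicity annotated by morphology.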

[11] = read-out: Broad substrate specificity ATP-binding cassette transporter ABCG2 (Homo sapiens) (UniProt Q9UNQ0); assay: CLD_ABCG2_24hr: CellzDirect (CLD) Gene Expression Assay for ABC Transporter (ABCG2) at 24 hours (AID 2283685)
Summary of the method: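 Primary human hepatocytes were dosed daily with ToxCast chemicals at multiple concentrations (vehicle 0.2% DMSO). ABCG2 mRNA was measured at 24 h by qNPA chemiluminescence; induction was scored as gain of signal versus DMSO.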

[12] = read-out: Cytochrome P450 2C19 (Homo sapiens) (UniProt P33261); assay: CLD_CYP2C19_24hr: CellzDirect (CLD) Gene Expression Assay for xenobiotic metabolism (CYP2C19) at 24 hours (AID 2283687);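 further: activity means mRNA induction above DMSO vehicle baseline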
Summary of the method: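 Primary human hepatocytes (two donor preparations) dosed daily with fresh test chemical in 0.2% DMSO vehicle; CYP2C19 mRNA induction measured at 24 h by quantitative nuclease protection assay with chemiluminescence, fitted for gain of signal versus DMSO.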

[13] = read-out: Cytochrome P450 2C9 (Homo sapiens) (UniProt P11712); assay: CLD_CYP2C9_24hr: CellzDirect (CLD) Gene Expression Assay for xenobiotic metabolism (CYP2C9) at 24 hours (AID 2283688)
Summary of the method: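 Primary human hepatocytes from two donor preparations, dosed daily for two days at multiple concentrations; vehicle 0.2% DMSO. CYP2C9 mRNA induction at 24 h measured by qNPA chemiluminescence relative to DMSO; cytotoxicity annotated from morphology.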

[14] = CCTE_Simmons_CellTiterGLO_HEK293T: Viability Assessment in CCTE's Assays for Thyroperoxidase (TPO) Inhibition, Simmons Lab (AID 2283665);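 on AC50: cells exposed to compound for 24 h before readout; actives reduce ATP signal below DMSO vehicle meaning cytotoxicity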
Summary of the method: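 HEK293T cells in DMEM with 1% FBS were dosed with 8 concentrations (5 nM–87.5 uM final, 0.5% DMSO) for 24 hr at 37C; ATP content was read by CellTiter-Glo luminescence, loss-of-signal versus DMSO, three biological replicates.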

[15] = read-out: xenobiotic metabolism (CYP1A1), CYP1A1 (gene 1543); assay: CLD_CYP1A1_24hr: CellzDirect (CLD) Gene Expression Assay for xenobiotic metabolism (CYP1A1) at 24 hours (AID 2283673);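 further: CYP1A1 mRNA level by quantitative nuclease protection with chemiluminescence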
Summary of the method: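 Primary human hepatocytes dosed daily with fresh solutions in 0.2% DMSO vehicle. mRNA measured at 24 h by quantitative nuclease protection assay with chemiluminescence; gain-of-signal fit versus DMSO, with morphology-based cytotoxicity flags.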

[16] = read-out: Cytochrome P450 3A4 (Homo sapiens) (UniProt P08684); assay: CLD_CYP3A4_6hr: CellzDirect (CLD) Gene Expression Assay for xenobiotic metabolism (CYP3A4) at 6 hours (AID 2283680)
Summary of the method: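 Primary human hepatocytes (two donor preparations) dosed; CYP3A4 mRNA harvested at 6 h and quantified by qNPA chemiluminescence. Gain of signal fitted against 0.2% DMSO vehicle; cytotoxicity flagged by phase-contrast morphology.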

[17] = read-out: HMG-CoA synthase (HMGCS2), HMGCS2 (gene 3158); assay: CLD_HMGCS2_6hr: CellzDirect (CLD) Gene Expression Assay for HMG-CoA synthase (HMGCS2) at 6 hours (AID 2283682);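 further: actives raise HMGCS2 transcript above the 0.2% DMSO vehicle baseline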
Summary of the method: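 Primary human hepatocytes dosed daily with fresh chemical, 0.2% DMSO vehicle; HMGCS2 mRNA measured at 6 h by qNPA chemiluminescence. Gain of signal fitted against DMSO; cytotoxicity flagged from phase-contrast morphology.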

[18] = read-out: ABC Transporter (ABCB1), ABCB1 (gene 5243); assay: CLD_ABCB1_24hr: CellzDirect (CLD) Gene Expression Assay for ABC Transporter (ABCB1) at 24 hours (AID 2283684)
Summary of the method: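 Primary human hepatocytes, two donor preparations, dosed daily with fresh solutions; vehicle 0.2% DMSO; harvested at 24 h. ABCB1 mRNA measured by quantitative nuclease protection assay (chemiluminescence); morphology-based cytotoxicity annotated.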

[19] = read-out: Cytochrome P450 2B6 (Homo sapiens) (UniProt P20813); assay: CLD_CYP2B6_24hr: CellzDirect (CLD) Gene Expression Assay for xenobiotic metabolism (CYP2B6) at 24 hours (AID 2283686)
Summary of the method: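 Primary human hepatocytes dosed daily for two days with fresh solutions, harvested at 24 hours; mRNA induction quantified by qNPA chemiluminescence, gain of signal vs 0.2% DMSO vehicle. Cytotoxicity annotated from phase-contrast morphology.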

[20] = read-out: xenobiotic metabolism (CYP1A2), CYP1A2 (gene 1544); assay: CLD_CYP1A2_24hr: CellzDirect (CLD) Gene Expression Assay for xenobiotic metabolism (CYP1A2) at 24 hours (AID 2283683)
Summary of the method: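 Primary human hepatocytes from two donor preparations dosed daily with multiple concentrations of chemical, 0.2% DMSO vehicle. CYP1A2 mRNA at 24 h quantified by qNPA chemiluminescence; gain of signal analyzed relative to DMSO. Cytotoxicity flagged by phase-contrast morphology.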

Measured: AC50

Chain of Glyceraldehyde-3-phosphate dehydrogenase (Homo sapiens) (P04406 whole entry, looked up): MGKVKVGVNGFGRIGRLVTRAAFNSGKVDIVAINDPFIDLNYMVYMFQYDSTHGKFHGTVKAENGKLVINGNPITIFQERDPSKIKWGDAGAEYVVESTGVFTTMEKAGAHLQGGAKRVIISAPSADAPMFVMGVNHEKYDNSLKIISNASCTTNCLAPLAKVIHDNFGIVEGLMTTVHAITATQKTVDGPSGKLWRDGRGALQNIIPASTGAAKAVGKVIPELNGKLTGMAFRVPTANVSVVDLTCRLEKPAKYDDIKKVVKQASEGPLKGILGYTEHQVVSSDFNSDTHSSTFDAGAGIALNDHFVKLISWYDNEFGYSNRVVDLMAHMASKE
Chain of Broad substrate specificity ATP-binding cassette transporter ABCG2 (Homo sapiens) (Q9UNQ0 whole entry, looked up): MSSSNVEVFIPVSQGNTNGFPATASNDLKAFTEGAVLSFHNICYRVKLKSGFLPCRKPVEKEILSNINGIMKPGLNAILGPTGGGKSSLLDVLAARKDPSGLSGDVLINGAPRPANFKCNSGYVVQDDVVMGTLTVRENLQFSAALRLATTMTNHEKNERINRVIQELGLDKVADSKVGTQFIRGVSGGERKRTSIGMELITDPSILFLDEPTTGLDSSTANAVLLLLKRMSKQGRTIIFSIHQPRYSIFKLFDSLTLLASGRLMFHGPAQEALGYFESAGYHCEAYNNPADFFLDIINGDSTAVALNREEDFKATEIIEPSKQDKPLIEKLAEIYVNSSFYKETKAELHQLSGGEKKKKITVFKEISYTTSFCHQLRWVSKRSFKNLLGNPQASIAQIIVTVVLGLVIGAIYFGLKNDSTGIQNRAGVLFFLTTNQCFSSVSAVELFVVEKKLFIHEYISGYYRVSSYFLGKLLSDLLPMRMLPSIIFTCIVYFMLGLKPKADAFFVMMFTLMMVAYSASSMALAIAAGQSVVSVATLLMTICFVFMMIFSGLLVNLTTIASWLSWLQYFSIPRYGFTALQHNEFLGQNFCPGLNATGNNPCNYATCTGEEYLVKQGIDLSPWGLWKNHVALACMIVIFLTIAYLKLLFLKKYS
Chain of Cytochrome P450 2C19 (Homo sapiens) (P33261 whole entry, looked up): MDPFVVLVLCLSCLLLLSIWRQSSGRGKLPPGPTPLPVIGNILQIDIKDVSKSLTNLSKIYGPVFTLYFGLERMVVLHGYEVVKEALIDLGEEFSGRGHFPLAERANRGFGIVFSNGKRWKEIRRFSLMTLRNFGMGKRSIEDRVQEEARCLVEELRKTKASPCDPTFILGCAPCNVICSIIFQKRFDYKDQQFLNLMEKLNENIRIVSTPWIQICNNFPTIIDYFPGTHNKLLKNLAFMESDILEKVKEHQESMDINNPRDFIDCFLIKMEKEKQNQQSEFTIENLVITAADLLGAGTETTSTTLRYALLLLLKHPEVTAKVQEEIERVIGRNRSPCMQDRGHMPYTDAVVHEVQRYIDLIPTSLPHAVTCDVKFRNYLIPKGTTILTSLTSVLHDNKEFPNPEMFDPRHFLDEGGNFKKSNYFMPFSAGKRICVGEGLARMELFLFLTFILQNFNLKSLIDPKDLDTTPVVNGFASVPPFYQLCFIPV
Chain of Cytochrome P450 3A4 (Homo sapiens) (P08684 whole entry, looked up): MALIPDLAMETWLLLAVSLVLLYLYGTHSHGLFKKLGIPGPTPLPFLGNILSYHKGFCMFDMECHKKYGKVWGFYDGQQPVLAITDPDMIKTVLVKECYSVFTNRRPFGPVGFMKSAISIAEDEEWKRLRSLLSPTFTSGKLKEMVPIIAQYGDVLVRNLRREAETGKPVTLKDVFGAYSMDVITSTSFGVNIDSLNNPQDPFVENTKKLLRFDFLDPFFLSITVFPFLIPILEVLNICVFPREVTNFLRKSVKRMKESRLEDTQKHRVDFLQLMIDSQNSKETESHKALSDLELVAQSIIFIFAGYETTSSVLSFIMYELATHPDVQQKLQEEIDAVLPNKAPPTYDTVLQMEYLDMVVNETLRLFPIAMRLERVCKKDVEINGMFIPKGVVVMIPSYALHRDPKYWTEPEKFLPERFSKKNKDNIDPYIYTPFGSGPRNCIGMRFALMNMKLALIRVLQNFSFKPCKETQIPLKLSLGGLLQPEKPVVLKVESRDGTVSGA

CO/C=C(/C(=O)OC)c1ccccc1Oc1cc(Oc2ccccc2C#N)ncn1
active: [2] 4.04 µM | [8] 1 µM | [9] 1.46 µM and 4.82 µM and 4.07 µM
inactive: [1] | [2] | [3] | [4] | [5] | [6] | [7] | [10] | [11] | [12] | [13]

CCOC(=O)CC(SP(=S)(OC)OC)C(=O)OCC (centres undefined)
active: [2] 26.5 µM | [9] 27.3 µM
not listed: [5] | [7] | [18] | [19] | [20]
inactive: all other assays above

COC(=O)C(C)Oc1ccc(Oc2ccc(Cl)cc2Cl)cc1 (centres undefined)
active: [8] 3.09 µM and 7.54 µM | [9] 5.23 µM
inactive: [1] | [2] | [3] | [4] | [6] | [7] | [8] | [16] | [10] | [17] | [18] | [11] | [12] | [13]

COC(=O)C=C(C)OP(=O)(OC)OC
active: [9] 48.1 µM
not listed: [5] | [11] | [12] | [13] | [15] | [18] | [20]
inactive: all other assays above

CC1COC(Cn2cncn2)(c2ccc(Oc3ccc(Cl)cc3)cc2Cl)O1 (centres undefined)
active: [14] 27.9 µM | [4] 20 µM | [9] 5.5 µM
inactive: [2] | [3] | [6] | [7] | [8] | [10] | [17] | [11] | [12]

Cc1ccc(-c2c(Cl)nc(C#N)n2S(=O)(=O)N(C)C)cc1
inactive: [1] | [2] | [3] | [7] | [10] | [17] | [11]
active: [4] 20 µM | [8] 1.88 µM | [9] 5.47 µM | [16] 1.89 µM

CCCN(CCC)c1c([N+](=O)[O-])cc(S(N)(=O)=O)cc1[N+](=O)[O-]
inactive: [2] | [3] | [4] | [6] | [16] | [17] | [13]
active: [14] 27.1 µM [middle of 5 runs] | [9] 15.8 µM and 15.6 µM

CNC(=S)S
active: [4] 7.49 µM
inactive: [14] | [2] | [6] | [15] | [8] | [16] | [10] | [17] | [18]

COP(N)(=O)SC (centres undefined)
inactive: [1] | [3] | [4] | [7] | [9] | [16] | [17] | [12] | [13]

CCON=C(CC)C1=C(O)CC(c2c(C)cc(C)cc2C)CC1=O (centres undefined)
active: [9] 64.2 µM
not listed: [4] | [5] | [14] | [15] | [18] | [19] | [20]
inactive: all other assays above

CC(C)C1(C)N=C(c2nc3ccccc3cc2C(=O)O)NC1=O (centres undefined)
not listed: [1] | [5] | [11] | [13] | [14] | [15] | [18] | [19]
inactive: all other assays above

CCCCC(CC)COC(=O)c1ccccc1C(=O)OCC(CC)CCCC (centres undefined)
active: [8] 4.09 µM
not listed: [1] | [5] | [7] | [11] | [14] | [16] | [18] | [19]
inactive: all other assays above

CC(Oc1ccc(Cl)cc1Cl)C(=O)O (centres undefined)
active: [9] 0.67 µM
inactive: [1] | [6] | [7] | [8] | [10] | [11] | [12] | [13]

COC(=O)N(OC)c1ccccc1COc1ccn(-c2ccc(Cl)cc2)n1
active: [9] 0.192 µM
inactive: [1] | [2] | [3] | [4] | [16] | [10] | [17] | [11] | [12] | [13]

O=C(O)c1nc(Cl)ccc1Cl
active: [17] 1.89 µM
inactive: [1] | [2] | [3] | [6] | [7] | [8] | [9] | [10] | [12]

N#CC(CCc1ccc(Cl)cc1)(Cn1cncn1)c1ccccc1 (centres undefined)
active: [8] 0.446 µM | [9] 25.8 µM | [19] 0.389 µM
inactive: [2] | [4] | [6] | [16] | [17] | [11] | [12] | [13]

COc1cnc(OC)n2nc(NS(=O)(=O)c3c(OCC(F)F)cccc3C(F)(F)F)nc12
active: [16] 8.34 µM
not listed: [1] | [2] | [5] | [10] | [13] | [14] | [18] | [20]
inactive: all other assays above

Source: PubChem BioAssay (EPA / NIEHS)
